# Results with a measured potency or affinity are listed apart. Active and inactive are the calls of the source.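 Rule for the calls: active = cell killing, with a fitted active concentration at or below twice the top valid dose tested; inconclusive = flat curve with moderate cell loss, or an unreliable fit; inactive = effect in the rising direction, plus the rest.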
# Test: HEK293T cell cytotoxicity, dose response, cytotoxicity control, plate reader, dry powder, set 10 (AID 743315)
# Conditions: HEK293T viability, CellTiter-Glo ATP luminescence, 72 h; series mostly up to 26 µM; activity change, negative = cytotoxicity: at the top concentration
Compound,"activity change, negative = cytotoxicity",outcome
COc1cccc(OCCn2c(=S)[nH]c3ccccc32)c1,6.36% (inactive),
CC(C)(C)c1ccccc1OCCn1c(=S)[nH]c2ccccc21,-30.9% (inactive),
S=c1[nH]c2cc(Cl)ccc2n1CCOc1ccccc1,-14.4% (inactive),
O=c1[nH]c2ccccc2n1CCOc1ccccc1,-28.5% (inactive),
Cc1ccc(C(C)C)c(OCCn2c(=S)[nH]c3cccc(C)c32)c1,-17.8% (inactive),
Cc1ccc(C(C)C)c(OCCn2c(=S)[nH]c3ccc(F)cc32)c1,-9.68% (inactive),
S=c1[nH]c2cccc(Cl)c2n1CCOc1ccccc1,,inactive
Fc1ccc2[nH]c(=S)n(CCOc3ccccc3)c2c1,10.8% (inactive),
CC(C)c1ccccc1OCCn1c(=S)[nH]c2ccccc21,-19.5% (inactive),
Cc1ccc(C(C)C)c(OCCn2c(=S)[nH]c3c(F)cccc32)c1,33.2% (inactive),
Cc1ccc(OCCn2c(=S)[nH]c3ccccc32)c(C)c1,-3.74% (inactive),
Cc1cccc(OCCn2c(=S)[nH]c3ccccc32)c1C,6.98% (inactive),
Cc1ccc(C(C)C)c(OCCn2c(CO)nc3ccccc32)c1,-16.6% (inactive),
Cc1cccc2[nH]c(=S)n(CCOc3ccccc3)c12,43.9% (inactive),
CC(C)(C)c1ccc(OCCn2c(=S)[nH]c3ccccc32)cc1,-20.3% (inactive),
Cc1cccc(OCCn2c(=S)[nH]c3ccccc32)c1,16.4% (inactive),
COCc1nc2ccccc2n1CCOc1ccc(C(C)(C)C)cc1,32.5% (inactive),
Cc1ccccc1OCCn1c(=S)[nH]c2ccccc21,-25.7% (inactive),
Cc1cccc(OCCn2c(=S)[nH]c3cc(F)ccc32)c1,-4.17% (inactive),
Cc1cccc(OCCn2c(=S)[nH]c3c(F)cccc32)c1,,inactive
Fc1ccc(OCCn2c(=S)[nH]c3ccccc32)cc1,-1.94% (inactive),
